Assay [1] concerns HT29 RNF43 G659fs (RNF43 659mut, CRISPR-edited). The experiment in a line: cell viability activity relative to DMSO (negative = inhibition); higher = more viable cells (less growth inhibition). The settings on record: 5 µM; 96 h. The procedure:
(§1)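 Broad Repurposing Library primary screen at a single dose of 5 uM. HT29 sg-Ctrl and HT29 RNF43 G659fs CRISPR-edited isogenic cells were seeded at 2500 cells/well in 384-well plates in duplicate and treated for 96 h. Viability was read by CellTiter-Glo and reported as % activity relative to DMSO, with MG132 as the positive control (negative = growth inhibition).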

In assay [2] the test system is HT29 sg-Ctrl (RNF43 wildtype). The assay is described as above. The settings on record: 5 µM; 96 h. As to the method:
as §1

Results on 38 molecules are retold here after the supplement of paper PMC9177965.

Each structure is given as a SMILES string. Several values for one entry are separate records, joined by “and”; a condition that tells them apart may be missing. Identical values can stand only once.

In the case of `CC(=O)NCC(=O)N1[C@@H]2CC[C@H]1c1ccc(Nc3ncc(C(F)(F)F)c(NC4CCC4)n3)cc12`, the results for the cell viability activity in assay [1] and in assay [2] were -41.1% and -44.1%, respectively.

In the case of `C[C@H]1[C@H](OC(=O)CCC(=O)O)O[C@@H]2O[C@@]3(C)CC[C@H]4[C@H](C)CC[C@@H]1[C@@]24OO3`, the cell viability activity is -42.8% and -37.2% in assay [1]; -35.1% and -16.8% in assay [2].

Turning to `CCCC1(CCC)CCC2(CCN(CCCN(CC)CC)C2)CC1`, the cell viability activity in assay [1] is -96.4%; in assay [2], -95.6%.

With `Cc1cc(-c2ccc(/N=N/c3ccc4c(S(=O)(=O)O)cc(S(=O)(=O)O)c(N)c4c3O)c(C)c2)ccc1/N=N/c1ccc2c(S(=O)(=O)O)cc(S(=O)(=O)O)c(N)c2c1O`, the cell viability activity was -43.7% in assay [1] and -20.4% in assay [2].

For `CNC(=O)Nc1ccc(-c2nc(N3CC4CCC(C3)O4)c3cnn(C4CCC5(CC4)OCCO5)c3n2)cc1`, the cell viability activity in assay [1] is -50.9%; in assay [2] it was -19.4%.

Turning to `COC(=O)[C@H]1[C@H]2C[C@@H]3c4[nH]c5cc(OC)ccc5c4CCN3C[C@H]2C[C@@H](OC(=O)c2cc(OC)c(OC)c(OC)c2)[C@@H]1OC`, the cell viability activity in assay [1] was -26.1%; in assay [2] it was -40.7%.

As to `Cc1ccc(C(=O)Nc2ccc(Oc3cc4cnn(C)c4cc3-c3cn[nH]c3)c(F)c2)c(=O)n1-c1ccc(F)cc1`, the cell viability activity in assay [1] is -41.5%; in assay [2], -29%.

Regarding `CO[C@H]1C(=O)[C@]2(C)[C@@H](OC)C[C@H]3OC[C@@]3(OC(C)=O)[C@H]2[C@H](OC(=O)c2ccccc2)[C@]2(O)C[C@H](OC(=O)[C@H](O)[C@@H](NC(=O)OC(C)(C)C)c3ccccc3)C(C)=C1C2(C)C`, the cell viability activity was -45% in assay [1] and -50.5% in assay [2].

For the molecule `O=C(/C=C/c1cccc(S(=O)(=O)Nc2ccccc2)c1)NO`, the cell viability activity in assay [1] was -88.3%; in assay [2], -73.9%.

For the molecule `COc1c(C)cnc(Cn2cc(C#CCC(C)(C)O)c3c(Cl)nc(N)nc32)c1C`, the cell viability activity in assay [1] was -42.7%; in assay [2] it was -88.4%.

Regarding `Cc1ccc(S(=O)(=O)C=CC#N)cc1`, the cell viability activity in assay [1] was -98.8%; in assay [2], -97.7%.

Take `COCCOc1ccc2c(c1)ncn2-c1ccc2cccc(N3CCC(N)CC3)c2n1`: the cell viability activity in assay [1] is -93.4%; in assay [2], -94.6%.

Consider `CCCCc1oc2ccc(NS(C)(=O)=O)cc2c1C(=O)c1ccc(OCCCN(CCCC)CCCC)cc1`, for which the cell viability activity in assay [1] was -96.2%; in assay [2], -91.7%.

For the molecule `CNCCn1c(=O)c2cc(OC)c(OC)cc2c2cnc3cc4c(cc3c21)OCO4`, the cell viability activity was -81.7% in assay [1] and -86.6% in assay [2].

On to `CNCCC=C1c2ccccc2CCc2ccccc21`, for which the cell viability activity in assay [1] is -70.1%; in assay [2] it was -77.1%.

As to `CC(=O)c1cc2c(o1)C(=O)c1ccccc1C2=O`, the cell viability activity is -97.1% in assay [1] and -96.4% in assay [2].

For the molecule `Clc1ccc(COC(Cn2ccnc2)c2ccc(Cl)cc2Cl)cc1` (stereo unspecified), the cell viability activity in assay [1] was -23.9%; in assay [2], -14.6%.

For the molecule `CCCCCCCCCCCCCCCC[N+](C)(C)C`, the cell viability activity is -84.6% in assay [1] and -74.2% in assay [2].

On to `CCN(CC)CCN(Cc1ccc(-c2ccc(C(F)(F)F)cc2)cc1)C(=O)Cn1c(SCc2ccc(F)cc2)nc(=O)c2c1CCC2`, for which the results for the cell viability activity in assay [1] and in assay [2] were -96.2% and -96.7%, respectively.

Turning to `COc1ccc(-c2cc3c(C)nc(N)nc3n([C@H]3CC[C@H](OCCO)CC3)c2=O)cn1`, the cell viability activity in assay [1] was -94%; in assay [2], -84.6%.

On to `Cc1nc(=O)c2cc(CN(C)c3ccc(C(=O)N[C@@H](CCC(=O)O)C(=O)O)s3)ccc2[nH]1`, for which the cell viability activity is -60.2% in assay [1] and -60.9% in assay [2].

On to `CCCCCCCC/C=C/CCCCCCCC(=O)OC[C@H]1O[C@@H](n2ccc(N)nc2=O)C(F)(F)[C@@H]1O`, for which the figures for the cell viability activity in assay [1] and in assay [2] were -42% and -51.8%, respectively.

With `CCc1c2c(nc3ccc(O)cc13)-c1cc3c(c(=O)n1C2)COC(=O)[C@]3(O)CC`, the cell viability activity in assay [1] was -84%; in assay [2], -63.3%.

Consider `C[C@H](Nc1cc(-c2cnn(C)c2)cc(Nc2cnccn2)n1)c1ccc(F)cc1`, for which the cell viability activity was -46.9% in assay [1] and -43% in assay [2].

`CNC(=O)c1cccc(-c2ccc3c(N4CCOC[C@@H]4C)nc(N4CCOC[C@@H]4C)nc3n2)c1`: the cell viability activity in assay [1] is -62.5%; in assay [2] it was -42.8%.

Consider `Cc1c(-c2ccc(O)cc2)n(Cc2ccc(OCCN3CCCCCC3)cc2)c2ccc(O)cc12`, for which the cell viability activity in assay [1] was -67.2%; in assay [2], -93.1%.

In the case of `O=C1NC(=O)[C@@H](c2cn3c4c(cccc24)CCC3)[C@@H]1c1c[nH]c2ccccc12`, the cell viability activity in assay [1] was -50.8%; in assay [2] it was -61.7%.

For `COC(=O)[C@]12CCC(C)(C)C[C@H]1[C@H]1C(=O)C=C3[C@@]4(C)C=C(C#N)C(=O)C(C)(C)[C@@H]4CC[C@@]3(C)[C@]1(C)CC2`, the cell viability activity was -96.8% in assay [1] and -93.4% in assay [2].

For `CON(C)C(=O)N1N=C(c2cc(F)ccc2F)S[C@@]1(CCCN)c1ccccc1`, the figures for the cell viability activity in assay [1] and in assay [2] were -73.8% and -69.7%, respectively.

In the case of `Cc1cc(Nc2ncc(Cl)c(Nc3ccccc3S(=O)(=O)C(C)C)n2)c(OC(C)C)cc1C1CCNCC1`, the cell viability activity in assay [1] was -97.2%; in assay [2], -95%.

As for `CN1c2ccccc2C(=O)N2CCc3c([nH]c4ccccc34)[C@@H]21`, the cell viability activity in assay [1] was -24.8%; in assay [2] it was -3.62%.

`O=C(Nc1c[nH]nc1-c1nc2ccc(CN3CCOCC3)cc2[nH]1)NC1CC1`: the cell viability activity in assay [1] is -72.3%; in assay [2] it was -71.2%.

Turning to `CN(C)CCN1C(=O)c2cccc3cc(N)cc(c23)C1=O`, the cell viability activity in assay [1] is -53.7%; in assay [2] it was -47.7%.

Turning to `CCCCCCCCCCCCCCCC[N+](C)(C)CCN(Cc1ccc(OC)cc1)c1ncccn1`, the cell viability activity in assay [1] is -95.1%; in assay [2], -94.5%.

In the case of `C#Cc1cccc(Nc2ncnc3cc(OC)c(OCCCCCCC(=O)NO)cc23)c1`, the cell viability activity in assay [1] is -90.3%; in assay [2], -71%.

In the case of `COc1cc(/C=C/c2ccc(OC)cc2OC)cc(OC)c1`, the cell viability activity was -65.4% in assay [1] and -75.7% in assay [2].

For `CN(C)C(=O)C(CCN1CCC(O)(c2ccc(Cl)cc2)CC1)(c1ccccc1)c1ccccc1`, the cell viability activity in assay [1] is -67.6%; in assay [2], -75.2%.

Regarding `C[C@H]1O[C@@H](O[C@H]2CC[C@@]3(C)[C@H](CC[C@@H]4[C@@H]3C[C@@H](O)[C@]3(C)[C@@H](C5=CC(=O)OC5)CC[C@]43O)C2)C[C@H](O)[C@@H]1O[C@H]1C[C@H](O)[C@H](O[C@H]2C[C@H](O)[C@H](O[C@@H]3O[C@H](CO)[C@@H](O)[C@H](O)[C@H]3O)[C@@H](C)O2)[C@@H](C)O1`, the cell viability activity was -90.5% in assay [1] and -91.5% in assay [2].
